# Out of some 290,000 compounds screened, about 2,700 (0.93%) were called active. The rule behind the calls is not given here. Many of the other results were omitted from the sample, so actives are more common in it than they were.
# Target: Eukaryotic translation initiation factor 4H (Homo sapiens) (UniProt Q15056)
# Test: eIF4H binding inhibition – biochemical, uHTS, fluorescence polarization, translation initiation inhibitor project, primary screen (AID 2012);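 note: calls also rest on retests at 20 µM and on dose response follow-up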
# Details: eIF4H fluorescence polarization binding assay, stronger effect = higher value
Structure (SMILES),inhibition (at 35 µM),"inhibition (confirmation average, at 20 µM)"
CCOc1ccc(NC(=S)N2CCC(NC(=O)c3ccccc3)CC2)cc1,-8.9% (inactive),
Cc1c(C)c2ccc(OCC(=O)N3CCC(C(=O)O)CC3)c(C)c2oc1=O,-4% (inactive),
Cc1cc(=O)[nH]c(SCc2cc(Cl)ccc2OC(F)F)n1,-16.4% (inactive),
CN1CCc2nc(SC(C(=O)O)c3ccccc3)c(C#N)c(-c3cccs3)c2C1 (stereo not drawn),76.7% (active),
NC(=O)c1ccc(Nc2ccc3nonc3c2[N+](=O)[O-])cc1,-14.2% (inactive),
O=S(=O)(Nc1cccc(-n2cnnn2)c1)c1cnc(Cl)c(Cl)c1,-5.5% (inactive),
Cc1ccc(NC(=O)c2cccnc2C(=O)Nc2ccc(C)cc2)cc1,4% (active),65.7%
NS(=O)(=O)c1ccc(NC(=O)COC(=O)c2cc3ccccc3oc2=O)cc1,-1.4% (inactive),
COc1ccc(C(=O)NC(=S)N2CCCCC2c2cccnc2)cc1OC (stereo not drawn),2% (inactive),
Cc1cccc(N2CCN(C(=O)/C=C/c3ccco3)CC2)c1C,57.3% (active),101%
Cc1ccc(C2Nc3cccc4cccc(c34)N2)cc1,41% (inactive),
O=C(NCCS(=O)(=O)c1ccc(Br)cc1)c1ccccc1Cl,-7.2% (inactive),
Cc1cc(F)ccc1S(=O)(=O)N1CCCOC1CNC(=O)C(=O)NCCC1=CCCCC1 (stereo not drawn),-0.8% (inactive),
O=C(NC1CCC(O)CC1)c1ccccc1OCc1ccc(F)cc1 (stereo not drawn),4.1% (inactive),
O=C(COC(=O)c1cnc(Cl)c(Cl)c1)NCc1ccco1,-1.2% (inactive),
O=C(N/N=C/c1c(Cl)[nH]c2ccccc12)c1sc2ccccc2c1Cl,-8.2% (inactive),
COc1cc2c(C(=O)N3CCN(C)CC3)c(CSc3ccccc3)n(C)c2cc1Br,1.1% (active),81.5%
O=C(CN1C(=O)c2cccnc2Oc2ccc(Cl)cc21)Nc1ccc(F)cc1,-8.2% (inactive),
C=CCOc1cccc(CNCc2cccnc2)c1,10.5% (inactive),
Cc1ccc(CNC(=O)CCN2C(=O)[C@@H]3Cc4ccccc4CN3C2=O)cc1,-3.4% (inactive),
CCOc1ccc(-n2cnnn2)cc1S(=O)(=O)N1CCC(C)CC1C (stereo not drawn),3.6% (active),90.8%
Cc1ccccc1CN1CCNC(=O)C1CC(=O)NCCC1=CCCCC1 (stereo not drawn),5.3% (inactive),
COc1cc(/C=N/NC(=O)c2cc(C)n(-c3ccc(F)cc3)c2C)cc(OC)c1O,0.7% (inactive),
C=CCN1C(=O)C2(OCCCO2)c2cccc(Cl)c21,0.1% (inactive),
Fc1cc(F)c2nc(N3CCOCC3)sc2c1,-7.8% (inactive),

Structure (SMILES),inhibition (at 35 µM),"inhibition (confirmation average, at 20 µM)"
Cn1cc(/C=C/c2nc3ccccc3c(=O)n2-c2cccc([N+](=O)[O-])c2)c2ccccc21,-2.7% (inactive),
Cc1ccccc1C(=O)N1CCC(C(=O)Oc2ccc(C#N)cc2)CC1,-15.9% (inactive),
CCOC(=O)CSc1nc(N2CCOCC2)c2c(c1C#N)CC(C(C)C)OC2 (stereo not drawn),-6.3% (inactive),
O=C1CC(N2CCN(c3ccc(F)cc3)CC2)C(=O)N1c1ccccc1 (stereo not drawn),-4% (inactive),
CC(Sc1nc2cc(Cl)ccc2s1)C(=O)Nc1ccc2c(c1)OCO2 (stereo not drawn),1.8% (active),65.1%
CCCCCCc1cc2cc(-c3nnc(-c4ccccc4)o3)c(=O)oc2cc1O,70.4% (active),
Cn1c(-c2ccco2)nc2cc3ccccc3cc21,4.9% (inactive),
O=C(N/N=C/c1ccc([N+](=O)[O-])o1)c1cccc(S(=O)(=O)N2CCOCC2)c1,52% (active),78.6%
COc1cc(C(=O)N2CCN(C)CC2)cc(OC)c1OC,-6.9% (inactive),
CS(=O)(=O)N1CCCC(C(=O)Nc2ccccc2C(F)(F)F)C1 (stereo not drawn),-2% (inactive),
COc1ccc(Cl)cc1NC(=O)CCN1CCOCC1,-3.3% (inactive),
CCOc1ccc(NC(=O)CC(Cc2ccc(Cl)cc2)C(=O)O)cc1 (stereo not drawn),-6.5% (inactive),
CS(=O)(=O)N1CCc2nc(-c3ccccc3)sc2C1,-3.4% (inactive),
CN(C(=O)c1ccno1)c1nnc(-c2cccnc2)s1,-2.8% (inactive),
CC(Oc1cc2oc(=O)c3c(c2cc1Cl)CCCC3)C(=O)NCc1ccncc1 (stereo not drawn),-3.9% (inactive),
COc1cccc(NC(=S)NCc2ccco2)c1,22.2% (inactive),
CC(NC(=O)Cn1cc(C(F)(F)F)cc(Cl)c1=O)c1ccccc1 (stereo not drawn),4.6% (inactive),
c1coc(-c2nc3nc4ccccc4n3nc2-c2ccco2)c1,73.4% (active),
CC(=O)c1ccc(NC(=O)CCc2nnc3ccc(NCc4ccco4)nn23)cc1,38.5% (inactive),
CCC(C)(C)NC(=O)C(c1ccc(O)cc1)N(Cc1ccco1)C(=O)CCC(=O)Nc1ccccn1 (stereo not drawn),-7% (inactive),
CCC(Cc1ccccc1)NS(=O)(=O)c1ccc2c(c1)NC(=O)CS2 (stereo not drawn),-2.9% (inactive),
Cc1ccc(NC2CCCN(C(=O)CCC3(C)CC3)C2)cc1C (stereo not drawn),-6.4% (inactive),
COc1ccc(CC(NC(C)=O)C(=O)NC2CCN(C(=O)c3ccc(Cl)cc3)CC2)cc1 (stereo not drawn),-0.5% (inactive),
COc1ccccc1N(C)C(=O)c1cc(S(=O)(=O)N2CCc3ccccc32)cn1C,-9.4% (inactive),
O=C(COC(=O)c1cccs1)NCc1cccs1,-7.5% (inactive),

Structure (SMILES),inhibition (at 35 µM),"inhibition (confirmation average, at 20 µM)"
O=S(=O)(c1ccc(Br)cc1)c1nc(-c2ccccc2)oc1N1CCOCC1,-5.9% (inactive),
O=C1CCCC(O)=C1N=Nc1ccc2ncsc2c1,69.2% (active),94.3%
CC1CCC2(CC1)NC(=O)N(CC(=O)c1ccc3c(c1)OCO3)C2=O (stereo not drawn),-5.1% (inactive),
CCOc1ccccc1/C=c1\sc2nc(-c3ccco3)nn2c1=O,81.8% (active),
Oc1ccc(N=Cc2c(O)ccc3ccccc23)cc1,19% (inactive),
COc1cc(OC)c(NC(=O)C2CCCN2C(=O)OCc2ccccc2)cc1Cl (stereo not drawn),-2% (inactive),
O=C(CN1CCc2cc3c(cc2C1)OCCCO3)Nc1ccccc1,4.5% (inactive),
CCOC(=O)c1c(C)[nH]c(C2=NNC(=NC(C)COC)SC2)c1C (stereo not drawn),-1.8% (active),93.1%
CCSc1nnc(NC(=O)c2ccc(C)cc2)s1,-9.1% (inactive),
CCn1cc(C(=O)NCCC(=O)NCCO)c(=O)c2cc3c(cc21)OCO3,13.7% (inactive),
Cc1ccc(C)c(C(C)NC(=O)C2CCCO2)c1 (stereo not drawn),92.8% (active),
CCN(CC(=O)Nc1ccc(C)c(S(=O)(=O)N(C)C)c1)Cc1ccccc1,6.5% (inactive),
COC(=O)CCCC1=CC2=CC(=O)C(C)(OC(=O)c3cccs3)C(=O)C2=CN1CC1CC1 (stereo not drawn),45.8% (inactive),
C=CCNC(=O)/C=C/c1ccc(C(C)C)cc1,3.9% (inactive),
CCCCNC(=O)C1(O)c2ccccc2NC(=O)N1c1ccc(Cl)cc1 (stereo not drawn),-2.3% (inactive),
Cc1ccc(NS(=O)(=O)c2ccc(F)cc2)nc1,-7.9% (inactive),
Cc1nc2c(c(=O)n1Cc1ccco1)c1nc3ccccc3nc1n2Cc1ccccc1,68.6% (active),
COc1ccc(CNC(=O)C(Cc2ccccc2)n2cccc2)cc1 (stereo not drawn),1.8% (inactive),
Cc1ccc(OCCCCc2c(C)n[nH]c2C)cc1,-10.3% (inactive),
COc1ccc(CCn2c(-c3ccco3)nc3nc4ccccc4nc32)cc1OC,3.6% (inactive),
COc1ccc(OC)c(-n2c(-c3ccn[nH]3)n[nH]c2=S)c1,-6% (inactive),
Cc1ccc(CN2CCN(c3ncccn3)CC2)c(C)c1,17.4% (inactive),
COc1ccccc1CNC(=O)COc1ccc(C)nc1[N+](=O)[O-],-3.5% (inactive),
O=C1c2ccccc2C(=O)N1CCOc1ccc(F)cc1,0.9% (inactive),
CCCCSCCCNC(=O)C1CCC(CNS(=O)(=O)c2ccc(NC(C)=O)cc2)CC1 (stereo not drawn),2.4% (inactive),

Structure (SMILES),inhibition (at 35 µM),"inhibition (confirmation average, at 20 µM)"
Cc1ccn2c(c1)nc(=O)c1cc(S(=O)(=O)N3CCC(C)CC3)ccc12,-3.5% (inactive),
CN(CCC1CCOCC1)C(=O)CC1C(=O)NCCN1Cc1cccc(F)c1 (stereo not drawn),-3.2% (inactive),
COc1ccc(/C=C2\SC(=S)N(CCCC(=O)NC3CCCC3)C2=O)cc1OC,48.7% (inactive),
CCC1C(=O)NCCN1C(=O)c1ccc2nc(Cc3ccc(OC)cc3)oc2c1 (stereo not drawn),-1.1% (inactive),
COc1ccc(O)c(C(=O)c2cnc3c(c2)c(-c2ccc(F)cc2)c(C#N)c(=O)n3C)c1,-3.7% (inactive),
CC(C)(C)C(=O)OCc1nc(-c2ccc(O)c(O)c2)cs1,1.2% (inactive),
CCOc1c(OC)cccc1C(=O)NCC1(c2ccccc2)CCCC1,-6% (inactive),
O=C(/C=C/Sc1ncn[nH]1)c1ccc(Cl)cc1,60.7% (active),65.7%
CC(=O)Oc1ccc(-c2cccc(C(=O)N3CCCCC3)c2)cc1,5.5% (inactive),
COc1cc(/C=N\Nc2ccc([N+](=O)[O-])cn2)ccc1OCC(=O)O,-3.4% (inactive),
CCNC(=S)NNC(=O)C1CCN(Cc2ccccc2)CC1,1.5% (inactive),
Cc1cccc(C(=O)NC(=S)N(C)C2CCCCC2)c1,-8.7% (inactive),
O=C(CCN1C(=O)[C@@H]2Cc3ccccc3CN2C1=O)NCCc1ccccc1,80.7% (active),
CCc1nc2cccnc2n1-c1ccc(C(=O)O)cc1,91.6% (active),89.8%
O=C(O)c1cc(S(=O)(=O)NC2CCCc3ccccc32)ccc1O (stereo not drawn),-2.4% (inactive),
NC(=O)c1c(NC(=O)CSc2nnc(-c3ccco3)n2N)sc2c1CCCC2,65.9% (active),96.5%
CCOC(=O)c1c(S(=O)(=O)NCC(=O)Nc2ccc(C)cc2)c(C)n(C)c1C,-0.1% (inactive),
O=C(CN1CCCC1)N1CCN(c2ccccc2)CC1,-11.2% (inactive),
CCN(CC)S(=O)(=O)c1ccc(N2CC(C(=O)NCc3cccnc3)CC2=O)cc1 (stereo not drawn),-0.4% (inactive),
COc1ccc(NC(=O)CCN2C(=O)/C(=C/c3ccc4c(c3)OCO4)SC2=S)cc1,5.7% (inactive),
Cc1cc(=O)oc(C)c1C(=O)NCc1ccc(F)cc1,0.5% (inactive),
CCC(C)Cn1c(O)cc2nn(-c3nc4ccccc4s3)c(=O)c-2c1C (stereo not drawn),89.6% (active),
